# Test: probe aShh binding to arrayed compounds – biochemical, biotinylated probe, 635/667 nm fluorescence, primary screen (AID 1114);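 further: probe is biotin-labelled aShh protein from a stem cell growth factor screen; measures binding of labelled protein to compounds printed on the slide; score merges feature fluorescence at 667 nm with signal-to-noise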
# Details: small-molecule microarray, higher = more signal
row,Compound,composite z-score
1,NCCCCCCNC(=O)[C@H]1C[C@H]2C(=O)N3CCC[C@H]3C(=O)N2[C@H]1c1ccc(O)cc1,-0.0441
2,C[C@H]1NC(=O)C([C@@H](C)OCc2ccccc2)NC(=O)[C@@]23C(=O)N[C@@H](Cc4ccccc4)C2[C@H](C)[C@@]2(C)O[C@H]2C3/C=C/CC/C=C/CNC1=O (stereo not given in full),0.0815
3,O=C1O[C@@H](c2ccccc2)[C@@H](c2ccccc2)N2[C@@H](c3ccc(O)cc3)[C@]3(C(=O)Nc4ccc(C#CC5=CCCCC5)cc43)[C@@H](C(=O)Nc3nc4ccccc4s3)[C@H]12,0.368
4,CC(C)(C)N1CC=CC23O[C@@H]4C=CCCOC(=O)C4[C@H]2C(=O)N(CCCO)[C@@H]3C1=O (stereo not given in full),-0.0769
5,CN(C)CCCCNC(=O)[C@H]1C[C@H]2C(=O)N[C@@H](CCCC[N+](C)(C)C)C(=O)N2[C@H]1c1cccc(OCCO)c1,0.13
6,CCCCC(CC)C(O)C1C=CC2C(=O)NC(=O)C2N1Nc1ccccn1 (stereo not given),-0.119
7,C[N+](C)(C)CCCCCCNC(=O)[C@@H]1C[C@@H]2C(=O)NCC(=O)N2[C@@H]1c1cccc(OCCO)c1,-0.333
8,CCCCC=C[C@@H](NC(=O)CCc1ccccc1)c1ccccc1,1.11
9,C[N+](C)(C)CCCCCCNC(=O)[C@H]1C[C@H]2C(=O)N3CCC[C@H]3C(=O)N2[C@H]1c1cccc(OCCO)c1,0.171
10,COc1cccc(C)c1NC(=O)O[C@H]1[C@H](OC(=O)Nc2ccccc2)[C@H](OC(=O)Nc2ccccc2)[C@@H](OC)O[C@@H]1CO,0.775
11,CC(C)NC(=O)[C@@]1(Cc2ccccc2I)c2ccccc2C(=O)N(Cc2ccccc2C(F)(F)F)[C@H]1c1ccc(CO)cc1,-0.012
12,COCCCNC(=O)[C@@]1(Cc2ccccc2CN=[N+]=[N-])N=C(c2ccc(OCCCO)cc2)O[C@H]1c1ccccc1N=[N+]=[N-],0.291
13,C=C(C)[C@@H]1CC=C(C(O)C2C=CC3C(=O)N(C4CCCCC4)C(=O)C3N2Nc2ccc(OC)cc2)CC1 (stereo not given in full),-0.1
14,C=CCC(OC(C)=O)[C@@H]1[C@@H](N(Cc2ccc(-c3ccccc3)cc2)C(=O)Cc2ccc(OC)cc2)c2cc(OCCCO)ccc2N1C(=O)c1ccc(-c2ccccc2)cc1 (stereo not given in full),-0.229
15,CC(C)=CCCC(C)=CC(O)C1C=CC2C(=O)N(c3ccccc3)C(=O)C2N1Nc1ccc([N+](=O)[O-])cc1 (stereo not given),0.0952

# From PubChem BioAssay
